Consider 40 compounds from ChEMBL document CHEMBL4513146, “CO-ADD screening of Karazin Kharkiv National University (Ukraine) compounds”.

Results with a measured potency or affinity are listed apart.

What is called Inhibition is the drop in the measured response relative to a control, in per cent.

The subject of the assay is Cryptococcus neoformans. The conditions noted are these: Concentration 32 ug.mL-1; ASSAY_TEST Inhibition of Fungal Growth; detection method Resazurin; Absorption (OD600-OD570); plate type 384well; NBS; CORNING #3640.
With `O=S(=O)(c1ccc2nncn2c1)N(Cc1cc(F)cc(F)c1)c1cccc(F)c1`, the Inhibition is given as -8.32%. Next, `COc1cccc(Oc2nccn3c(=O)n(CC(=O)Nc4ccccc4C(F)(F)F)nc23)c1`: -10.15%; `CCCc1nnc2c(=O)n(CC(=O)Nc3ccc(C#N)cc3)c3ccccc3n12`: -7.04%; `CC(C)c1nnc2c(=O)n(CC(=O)Nc3cccc(Cl)c3)c3ccccc3n12`: -36.03%. Next, `CC(C)CCn1c(=O)c2sccc2n2c(=O)n(Cc3ccccc3Cl)nc12`: -23.98%. Next, `O=C(CSc1nnc2c(=O)n(-c3ccccc3)ccn12)Nc1ccccc1F`: -14.95%; `Cc1ccc(CN(c2ccc(C(C)C)cc2)S(=O)(=O)c2cccn3cnnc23)cc1`: -16.89%. Consider `CCCCc1ccc(NC(=O)CSc2nc3ccccc3n3c(C(C)C)nnc23)cc1`, for which the Inhibition was -2.44%.

As to `COC(=O)c1cccc(NC(=O)Cn2nc3c(Oc4ccccc4)nccn3c2=O)c1`, the Inhibition is reported as -9.43%.

`N#Cc1cccc(NC(=O)CSc2nnc3c4cc(-c5ccccc5)nn4ccn23)c1`: the Inhibition is reported as -14.96%. As to `COc1ccc(OC)c(NC(=O)Cn2nc3c(Sc4ccccc4)nc4ccccc4n3c2=O)c1`, the Inhibition is -24.8%. Next, `COc1cccc(NC(=O)Cn2nc3c4c5c(sc4ncn3c2=O)CCCC5)c1`: -22.51%. Next, `Cc1cc2nn(CC(=O)Nc3ccc(F)cc3)c(=O)n2c(Nc2ccccc2C)n1`: -11.54%; `CCCCOc1ccc(-c2cc3c4nnc(SCC(=O)Nc5ccc(C)c(C)c5)n4ccn3n2)cc1`: -6.11%. Next, `Cc1ccccc1Oc1nc2ccccc2n2c(=O)n(CC(=O)Nc3cccc(C(F)(F)F)c3)nc12`: -23.54%. For the compound `Cc1ccc(NC(=O)Cn2nc3ccc(SCc4ccc(Cl)cc4)nn3c2=O)c(C)c1`, the Inhibition is reported as -27.61%. Turning to `Cc1ccccc1Oc1nc2ccccc2n2c(=O)n(CC(=O)Nc3ccccc3C(F)(F)F)nc12`, the Inhibition was -23.01%. For the compound `O=C(Cn1nc2c(Oc3ccccc3)nccn2c1=O)Nc1ccc(Br)cc1F`, the Inhibition was -11.28%. On to `C=Cc1ccc(CN(c2ccc(C(C)C)cc2)S(=O)(=O)c2cccn3cnnc23)cc1`, for which the Inhibition was -17.09%. Next, `CCc1nnc2c(=O)n(CC(=O)Nc3cccc(C#N)c3)c3ccccc3n12`: -28.04%; `Cc1nnc2c(=O)n(CC(=O)Nc3ccccc3F)c3ccccc3n12`: -6.39%; `CCCNC(=O)CSc1nnc2c(=O)n(-c3ccc(F)cc3)ccn12`: -15.58%. On to `Cc1ccc(-c2cc3c4nnc(CCC(=O)NCc5ccc(C(F)(F)F)cc5)n4ccn3n2)cc1C`, for which the Inhibition is reported as -31.79%. Next, `CCc1ccc(N(Cc2ccccc2C)S(=O)(=O)c2cccn3c(CC)nnc23)cc1`: -7.67%; `Cc1ccc(CNC(=O)Cn2nc3ccc(SC4CCCCC4)nn3c2=O)cc1`: -15.57%; `CCc1ccc(N(Cc2ccc(F)cc2)S(=O)(=O)c2cccn3c(CC)nnc23)cc1`: -7.64%. As for `CCCc1nnc2c(=O)n(CC(=O)Nc3cccc(C(C)=O)c3)c3ccccc3n12`, the Inhibition is -25.21%. For the compound `Cc1nc(-c2ccccn2)cc2nn(CC(=O)Nc3ccccc3C(F)(F)F)c(=O)n12`, the Inhibition is listed as -8.99%.

On to `COc1ccc(CCn2c(=O)c3sccc3n3c(=O)n(CC(=O)c4ccccc4)nc23)cc1OC`, for which the Inhibition is on record as -38.41%. On to `Cc1ccccc1Cn1nc2c(=O)n(-c3cccc(Cl)c3C)ccn2c1=O`, for which the Inhibition was -12.78%.

Consider `O=C(CSc1nnc2c(=O)n(-c3ccc(F)c(F)c3)ccn12)c1cccc(Cl)c1`, for which the Inhibition was -8.13%. The value for `Cc1cccc(Oc2nccn3c(=O)n(CC(=O)N4CCN(c5ccc(F)cc5)CC4)nc23)c1C` was -7.63%. The value for `Cc1ccc(Oc2nccn3c(=O)n(CC(=O)Nc4ccc(Br)cc4F)nc23)cc1` was -6.11%. The value for `COc1ccccc1-n1ccn2c(SCc3ccccc3C)nnc2c1=O` was -12.54%; that for `COc1ccc(NC(=O)Cn2nc3c(SC4CCCCC4)nccn3c2=O)cc1OC` was -22.51%. For the compound `COc1ccccc1NC(=O)Cn1nc2c(SCc3ccc(Cl)cc3)nccn2c1=O`, the Inhibition is on record as -17.01%. Turning to `CCC(Sc1nnc2c(=O)n(-c3cccc(OC)c3)ccn12)C(=O)Nc1cc(OC)ccc1OC` (stereo not given), the Inhibition is -10.37%. On to `CCOc1ccc(-c2nc(CSc3nc4ccccc4n4c(C(C)C)nnc34)c(C)o2)cc1`, for which the Inhibition was -14.56%. The value for `COc1ccc(-c2cc3c4nn(CC(=O)Nc5ccccc5)c(=O)n4ccn3n2)cc1` was -7.06%.

`COc1cccc(Sc2nc3ccccc3n3c(=O)n(CC(=O)Nc4ccc(C)c(C)c4)nc23)c1`: the Inhibition was -4.85%.
